The nature of this assay: NCI Yeast Anticancer Drug Screen. Data for the wt1 strain (AID 149).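 Also: 0% = growth of vehicle-treated wt1 cultures.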 Particulars: S. cerevisiae wt1 strain (SPY 50644) growth inhibition, stronger effect = higher value. The protocol: Growth inhibition of yeast strains with defined genetic alterations is measured as a screen for potential anti-cancer activity. Selected strains with alterations in DNA damage repair or cell cycle control were exposed to compounds and growth inhibition was measured relative to vehicle treated controls. The strain used in this assay is wt1

The panel holds about 79,000 compounds, 15% with a hit somewhere; the sample as a whole holds those more often. Unmarked numbers belong to inactive results. The source made the active and inactive calls. Rule as the data show it: active = growth inhibition above about 70%; inactive = the rest.

For `COc1ccccc1N=NC(C(=O)c1ccccc1)C(=O)c1ccccc1`, the growth inhibition reads like this: (at 1.2 µM) 6%; (at 3.7 µM) 3%; (at 11.0 µM) 13%; (at 33.0 µM) 96% (active); (at 100.0 µM) 96% (active).
In the case of `FC(F)(F)c1cc(NC(=S)N2c3ccccc3-n3cccc3C2c2cccnc2)cc(C(F)(F)F)c1` (stereo not given), the growth inhibition (at 1.2 µM) is 2%; the growth inhibition (at 3.7 µM) was -5%; the growth inhibition (at 11.0 µM) is -4%; the growth inhibition (at 33.0 µM) is -6%; the growth inhibition (at 100.0 µM) was -9%.
Take `O=C1CSc2cc([N+](=O)[O-])ccc2N1`: the growth inhibition is, setting by setting: (at 1.2 µM) 4%; (at 3.7 µM) 12%; (at 11.0 µM) 5%; (at 33.0 µM) 18%; (at 100.0 µM) -20%.
Regarding `CCCCCCCCCCCCCC[N+](C)(CC(=O)[O-])Cc1ccccc1` (stereo not given), the growth inhibition is, setting by setting: (at 1.2 µM) -1%; (at 3.7 µM) 1%; (at 11.0 µM) 99% (active); (at 33.0 µM) 54%; (at 100.0 µM) 99% (active).
For `CC[n+]1ccc2c(C)c3[nH]c4ccc(O)cc4c3c(C)c2c1`, the growth inhibition was -13% (at 1.2 µM); 7% (at 3.7 µM); 3% (at 11.0 µM); 9% (at 33.0 µM); 14% (at 100.0 µM).
`O=C(NC(Nc1ccc(F)c(Cl)c1)(C(F)(F)F)C(F)(F)F)C(C(F)(F)F)C(F)(F)F`: the growth inhibition runs as follows: (at 1.2 µM) 8%; (at 3.7 µM) 7%; (at 11.0 µM) 48%; (at 33.0 µM) 96% (active); (at 100.0 µM) 98% (active).
The like results for `CN(C)c1ccc(Sc2ccc3nc(N)nc(N)c3c2)cc1` were, in that order, 15%, 12%, 10%, -7% and -5%.
As to `CCCCN1C(=O)N(c2ccc(OCC)cc2)C2N(CCCC)C1C(C)(C)C2(C)C` (stereo not given), the growth inhibition reads like this: (at 1.2 µM) -3%; (at 3.7 µM) 3%; (at 11.0 µM) 9%; (at 33.0 µM) 19%; (at 100.0 µM) 52%.

The values above are taken from PubChem BioAssay (NCI).
